# Source: PubChem BioAssay (Center for Chemical Genomics, University of Michigan)
# Many of the other results were omitted from the sample, so hits are more common in it than they were.
# Dicer inh – human Dicer pre-microRNA cleavage inhibition | z-score at 25 µM | 47,000 compounds, 6% hits | cat-ELCCA pre-miR-21 Dicer processing, chemiluminescence; hits give high values; in the data active = z-score above about 3, passing the limit was not always enough;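 also: plate controls were vehicle for no effect and no enzyme for full effect; higher signal means more uncleaved substrate so more Dicer inhibition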
# Target sequence (Q9UPY3 whole entry, looked up): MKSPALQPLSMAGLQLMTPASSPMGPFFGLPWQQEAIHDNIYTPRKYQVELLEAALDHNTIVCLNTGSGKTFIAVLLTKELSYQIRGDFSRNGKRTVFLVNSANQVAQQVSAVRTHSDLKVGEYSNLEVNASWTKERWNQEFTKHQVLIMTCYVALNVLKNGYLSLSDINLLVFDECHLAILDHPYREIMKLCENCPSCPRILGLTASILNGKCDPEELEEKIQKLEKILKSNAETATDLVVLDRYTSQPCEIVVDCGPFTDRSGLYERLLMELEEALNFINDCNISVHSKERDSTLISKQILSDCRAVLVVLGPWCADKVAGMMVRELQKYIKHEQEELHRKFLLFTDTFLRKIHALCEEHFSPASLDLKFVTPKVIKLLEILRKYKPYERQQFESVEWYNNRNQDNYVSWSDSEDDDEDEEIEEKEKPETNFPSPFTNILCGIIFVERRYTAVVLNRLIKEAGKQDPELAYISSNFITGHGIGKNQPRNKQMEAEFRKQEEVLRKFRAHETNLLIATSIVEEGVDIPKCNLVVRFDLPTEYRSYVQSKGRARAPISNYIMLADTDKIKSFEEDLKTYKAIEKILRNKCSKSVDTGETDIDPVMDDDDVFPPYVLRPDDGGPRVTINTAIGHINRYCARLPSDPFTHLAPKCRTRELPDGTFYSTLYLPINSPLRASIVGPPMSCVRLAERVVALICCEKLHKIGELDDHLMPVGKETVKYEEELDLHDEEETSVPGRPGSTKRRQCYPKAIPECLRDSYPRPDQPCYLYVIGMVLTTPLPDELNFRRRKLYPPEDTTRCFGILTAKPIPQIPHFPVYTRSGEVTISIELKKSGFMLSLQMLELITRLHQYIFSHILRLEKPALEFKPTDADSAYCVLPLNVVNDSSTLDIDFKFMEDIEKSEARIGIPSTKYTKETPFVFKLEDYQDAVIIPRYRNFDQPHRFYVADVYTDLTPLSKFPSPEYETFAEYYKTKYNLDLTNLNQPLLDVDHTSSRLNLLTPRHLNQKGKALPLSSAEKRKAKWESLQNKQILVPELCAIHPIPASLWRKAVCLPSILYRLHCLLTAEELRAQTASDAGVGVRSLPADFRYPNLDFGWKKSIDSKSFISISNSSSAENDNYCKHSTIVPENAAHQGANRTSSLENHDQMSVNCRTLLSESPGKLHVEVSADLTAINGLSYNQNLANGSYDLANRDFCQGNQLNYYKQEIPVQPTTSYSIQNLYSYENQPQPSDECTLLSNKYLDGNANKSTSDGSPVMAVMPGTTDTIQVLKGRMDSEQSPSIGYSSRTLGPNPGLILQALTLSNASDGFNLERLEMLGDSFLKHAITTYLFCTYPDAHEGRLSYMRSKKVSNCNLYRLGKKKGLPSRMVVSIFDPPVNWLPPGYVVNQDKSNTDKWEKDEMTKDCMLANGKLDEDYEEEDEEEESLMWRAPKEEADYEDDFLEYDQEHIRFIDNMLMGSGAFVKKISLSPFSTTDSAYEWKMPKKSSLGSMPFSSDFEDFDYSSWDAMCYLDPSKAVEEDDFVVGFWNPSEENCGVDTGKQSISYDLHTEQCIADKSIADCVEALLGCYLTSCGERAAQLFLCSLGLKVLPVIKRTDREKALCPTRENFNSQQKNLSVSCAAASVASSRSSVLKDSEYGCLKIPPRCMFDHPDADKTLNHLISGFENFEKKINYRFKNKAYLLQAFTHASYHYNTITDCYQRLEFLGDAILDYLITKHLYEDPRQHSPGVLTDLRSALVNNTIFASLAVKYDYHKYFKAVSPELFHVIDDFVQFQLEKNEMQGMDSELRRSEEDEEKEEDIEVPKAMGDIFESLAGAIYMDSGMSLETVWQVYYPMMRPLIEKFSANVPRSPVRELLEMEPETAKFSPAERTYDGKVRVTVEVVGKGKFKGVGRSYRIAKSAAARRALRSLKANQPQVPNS
# * marks the source's active call; other numbers are inactive results.
SMILES,Dicer inh
Cc1ccc(S(=O)(=O)c2nc(-c3ccccc3)oc2N2CCOCC2)cc1,1
COc1ccc(C2Nc3ccccc3-c3cc(C)nn32)cc1 (stereo not given),1.8
c1ccc2[nH]c(SN3CCCCC3)nc2c1,0.8
O=C(COc1ccc2oc3c(c2c1)CCCC3)Nc1cccc(Br)c1,2.4
Cc1ccc(CNC(=S)N(C)C)cc1,-0.69
CCOc1ccc(/C(O)=C2\C(=O)C(=O)N(c3nnc(C)s3)C2c2ccc(OC)c(OC)c2)cc1 (stereo not given),2.3
COc1ccc(-c2nnc3c4ccccc4c(C)nn23)cc1S(=O)(=O)NC(C)C,5*
C=CCN/C(SC)=C(\C#N)S(=O)(=O)c1ccc(Cl)cc1,-4.3
Cn1nccc1NS(=O)(=O)c1ccc(NS(=O)(=O)c2ccc(C(F)(F)F)cc2)cc1,-1.3
O=[N+]([O-])c1cccnc1NC1CCN(Cc2ccccc2)CC1,2.1
O=C(ON/C=N/c1ncc(-c2ccc(Br)s2)s1)c1ccc([N+](=O)[O-])cc1,0.29
CC1=C(C(=O)OC(C)C)C(c2ccccc2Cl)C2=C(CC(c3cccs3)CC2=O)N1 (stereo not given),2.7
CCOc1ccc2[nH]c(C3C(=O)c4ccccc4C3=O)cc(=O)c2c1,-0.57
C/C(=N\OC(=O)c1ccc(C(F)(F)F)cc1)c1ccn(S(=O)(=O)c2ccccc2)c1,-0.23
Cc1ccc2c(c1)C(=O)C(=O)N2CCOc1ccc(Br)cc1,0.93
CCCN1C(=O)C(O)(CC(=O)c2ccc(C)o2)c2cc(Br)ccc21 (stereo not given),-0.06
CCOCCOC(=O)C1=C(C)NC2=C(C(=O)CC(C)(C)C2)C1c1ccc(CC)cc1 (stereo not given),-0.52
COC(=O)CC(=O)NC(CSC(=O)Nc1ccc(Cl)cc1)C(=O)OC (stereo not given),0.63
CC1=CCC2C(=O)N(c3ccc(Br)c(C)c3)C(=O)C2C1 (stereo not given),-1.1
CCSc1sc(C#N)c2c1C(=O)CC(C)(C)C2,3.6*
CNC(=O)NC(=O)CSc1nc(-c2ccc(Cl)cc2)cn1-c1ccccc1,-0.33
CC1CCCCC1N1CN=C(Nc2nc3ccccc3s2)NC1 (stereo not given),3.8*
CCOC(=O)c1c[nH]c2ccc(Cl)cc2c1=O,0.32
CCCCCCSC1=C(C#N)C(=O)NC(CO)S1 (stereo not given),-2.3
COC(=O)C1=C(O)CSC1=Nc1ccccc1,0.42
SMILES,Dicer inh
c1cncc(CN2CNc3nc4ccccc4n3C2)c1,3*
CN(C)c1ccc(Nc2nc(-c3cccs3)cs2)cc1,-1
CCS(=O)(=O)Nc1c(C)n(C)n(-c2ccccc2)c1=O,1.7
O=C(CN1CCN(CCCc2c[nH]c3ccc(F)cc23)CC1)c1ccc(F)cc1,0.38
Nc1ccc(-c2nc3ccc(-c4nc5ccccc5o4)cc3[nH]2)cc1,6.5*
OC(CN1CCN(Cc2ccc3c(c2)OCO3)CC1)Oc1ccc(C(F)(F)F)cc1 (stereo not given),-2.7
CCOC(=O)C1=C(C)Nc2nnnn2C1c1ccccc1 (stereo not given),3.1*
CCCN1C(=O)C(O)(CC(=O)c2ccc(C)s2)c2ccccc21 (stereo not given),-0.54
Cc1ccc2oc3c(c(=O)c2c1)C(c1ccc(C(C)C)cc1)N(CCCN(C)C)C3=O (stereo not given),-0.2
CCCC[C@@]1(C2CCCC2)Cc2cc(OCC(=O)O)c(Cl)c(Cl)c2C1=O,4*
CCNc1oc(COc2ccc(F)cc2)nc1C#N,2.3
Cc1ccc(C)n1-c1cc([N+](=O)[O-])ccc1-n1ccnc1,0.09
CC1=C(C)C/S(=N\S(=O)(=O)c2ccccc2)N(S(=O)(=O)c2ccccc2)C1 (stereo not given),0.54
CCN(CC)CCNc1nc2c(c(=O)n(C)c(=O)n2C)n1Cc1ccc(F)cc1,3.3*
CO[C@H]1C[C@@H]2CC[C@@H](C)[C@@](O)(O2)C(=O)C(=O)N2CCCC[C@@H]2C(=O)OC([C@H](C)C[C@@H]2CC[C@@H](OC(=O)C(C)(CO)CO)[C@H](OC)C2)CC(=O)[C@H](C)/C=C(\C)[C@@H](O)[C@@H](OC)C(=O)[C@H](C)C[C@H](C)/C=C/C=C/C=C/1C (stereo not given in full),-0.63
O=C(c1ccc2ccccc2n1)N1CCc2ccccc2C1,-0.29
Cc1cc(-n2c(=S)[nH]c3sc(C)c(C)c3c2=O)n(-c2ccccc2)n1,3.2*
C/C(=C\c1cc(Br)cs1)[N+](=O)[O-],1.3
O=S(=O)(c1ccc(F)cc1)N1CCC(Cc2ccccc2)CC1,0.45
Cc1ccc(/C=C/c2nn3c(-c4ccco4)nnc3s2)cc1C,2.2
Cc1nc(-c2ccccn2)nc(N(C)Cc2ccccc2)c1Cl,0.98
O=S(=O)(CS(=O)(=O)NCCc1ccc(Cl)cc1)NCCc1ccc(Cl)cc1,0.29
Cc1nc(NCC(C)C)c2sc3nc4c(cc3c2n1)COC(C)(C)C4,0.49
CC(=O)Nc1ccc(S(=O)(=O)Nc2ccccc2N2CCOCC2)cc1Cl,2.2
Cc1ccc(CSc2n[nH]c(=O)n2C2CC3C=CC2C3)cc1 (stereo not given),-1
SMILES,Dicer inh
COC(=O)C1=C(Nc2ccc(OC(=O)c3ccccc3Cl)cc2)CSC1,-1.5
CC(=O)N=Nc1c(O)[nH]c2ccc(F)cc12,-1.6
Cn1cnnc1SCC(=O)N1c2ccccc2Sc2ccccc21,0.7
CN(C)c1ccc(/C=C/c2nc(-c3ccccc3O)n[nH]2)cc1,3
Cc1cc(Cc2ccc(Cl)cc2)c(=O)[nH]n1,-0.59
C=CCNc1nnc(-c2ccccc2)s1,-0.99
CC1(C)Cc2c(c(N3CCOCC3)nc3sc(C(=O)c4ccccc4)c(N)c23)CO1,3.2*
Cc1nn(-c2ccccc2)c2c1C1=C(C(=O)CC(C)(C)C1)C(c1ccc(N(C)C)cc1)N2 (stereo not given),3.4*
CC(C)c1nc(/N=C/N(C)C)nc(=O)n1C,0.95
